The values below come from PubChem BioAssay.

Assay in all cases: modulators of BK channel variants, profiling panel, selectivity assay, cell-based, U2OS BacMam, thallium flux, beta subunits (AID 1259406);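 note: initial slope of Thallos dye fluorescence rise after thallium is added; log ratio against the mean of 0.3% DMSO vehicle wells on the same plate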
The subject of one experiment is F380Y. The following applies: at 30 µM.
The subject of the next experiment is F380Y/beta1. The settings on record: at 30 µM.
The next experiment relates to F380Y/beta2Delta. The settings on record: at 30 µM.
For the next experiment, the system named is F380Y/beta4. The settings on record: at 30 µM.
Experiment [1] has as its target Calcium-activated potassium channel subunit alpha-1 (Homo sapiens) + Leucine-rich repeat-containing protein 26 (Homo sapiens) (UniProt Q12791+Q2I0M4). The settings on record: F380Y/Slo1WT/gamma1, at 30 µM.
The subject of the next experiment is R275C. The settings on record: at 30 µM.
The test system of another experiment is R275C/beta1. The following applies: at 30 µM.
Another experiment has as its system R275C/beta2Delta. The settings on record: at 30 µM.
Another experiment concerns R275C/beta4. The following applies: at 30 µM.
The subject of another experiment is R275C/Slo1WT/beta2. The settings on record: at 30 µM.

Unmarked numbers belong to inactive results. Calls of active or inactive are those of the source.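 Rule for the calls: active = thallium flux through the channel raised or lowered by more than 3 SD from vehicle-only wells, actives on both sides; inactive = the rest.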

Sequence of Calcium-activated potassium channel subunit alpha-1 (Homo sapiens) + Leucine-rich repeat-containing protein 26 (Homo sapiens) (Q2I0M4 whole entry, looked up, one chain of several): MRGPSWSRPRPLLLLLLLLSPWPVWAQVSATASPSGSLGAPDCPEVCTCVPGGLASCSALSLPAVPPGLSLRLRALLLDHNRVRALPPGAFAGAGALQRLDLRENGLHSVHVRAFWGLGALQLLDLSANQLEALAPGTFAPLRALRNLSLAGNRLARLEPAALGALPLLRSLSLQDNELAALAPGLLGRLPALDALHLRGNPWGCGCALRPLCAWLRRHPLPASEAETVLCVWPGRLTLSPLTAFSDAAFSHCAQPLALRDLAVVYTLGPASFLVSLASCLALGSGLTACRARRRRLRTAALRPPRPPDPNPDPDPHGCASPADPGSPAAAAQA

On to `CC12CCC(c3c1nn(-c1ccccc1)c3C(F)(F)F)C2(C)C` (stereo not given), for which the log fold change Tl+ flux is 0.0382 in the experiment on F380Y; 0.00752 in the experiment with F380Y/beta1; 0.00374 in the experiment with F380Y/beta2Delta; 0.00603 in the experiment with F380Y/beta4; 0.00466 in experiment [1]; 0.00439 in the experiment with R275C. The log fold change Tl+ flux with R275C/beta1 is -0.0295; in the experiment with R275C/beta2Delta it was 0.0124; in the experiment with R275C/beta4, -0.0271; in the experiment with R275C/Slo1WT/beta2, -0.0353.
With `O=C1c2ccccc2C(=O)N1CNc1ccc(Oc2ccc(Cl)cc2)cc1`, the log fold change Tl+ flux with F380Y is 0.0258; in the experiment on F380Y/beta1, 0.986 (active); in the experiment with F380Y/beta2Delta it was 0.0357; with F380Y/beta4 it was 0.151 (active); in [1], 0.327 (active); with R275C it was 0.06. Moreover, the log fold change Tl+ flux in the experiment on R275C/beta1 was 0.443 (active); in the experiment with R275C/beta2Delta, 0.0194; in the experiment on R275C/beta4, 0.104 (active); in the experiment on R275C/Slo1WT/beta2, 0.0127.
Take `Cc1nc(-c2ccc(S(=O)(=O)N3CCCN(c4ccc(C(F)(F)F)cn4)CC3)s2)cs1`: the log fold change Tl+ flux with F380Y was 0.00624; in the experiment on F380Y/beta1 it was -0.00592; with F380Y/beta2Delta it was -0.0273; with F380Y/beta4, -0.105 (active); in experiment [1], 0.00148; in the experiment on R275C, -0.0736. In addition, the log fold change Tl+ flux with R275C/beta1 was -0.0131; with R275C/beta2Delta it was -0.0332; in the experiment with R275C/beta4 it was -0.00508; in the experiment with R275C/Slo1WT/beta2, 0.0123.
On to `CS(=O)(=O)NNc1c(Cl)cc(Cl)cc1Cl`, for which the log fold change Tl+ flux is 0.00053 in the experiment on F380Y; -0.000501 in the experiment with F380Y/beta1; -0.00312 with F380Y/beta2Delta; 0.0402 in the experiment with F380Y/beta4; 0.016 in experiment [1]; 0.0374 with R275C. Besides, the log fold change Tl+ flux with R275C/beta1 was -0.0143; in the experiment on R275C/beta2Delta it was 0.00102; in the experiment on R275C/beta4, 0.0275; with R275C/Slo1WT/beta2, 0.0607.
Regarding `NC(C=Cc1cc(C(F)(F)F)cc(C(F)(F)F)c1)=NOC(=O)c1c(F)cccc1F`, the log fold change Tl+ flux in the experiment with F380Y is -0.0565; in the experiment on F380Y/beta1 it was 0.0127; in the experiment with F380Y/beta2Delta, -0.0278; with F380Y/beta4, -0.0864; in [1] it was -0.0341; in the experiment on R275C it was -0.0159. The log fold change Tl+ flux is -0.0569 in the experiment on R275C/beta1, -0.0168 in the experiment with R275C/beta2Delta, 0.0381 with R275C/beta4 and 0.0436 in the experiment with R275C/Slo1WT/beta2.
Consider `Cc1ccc(S(C)(=O)=NC(=O)c2ccc(-c3cc(C(F)(F)F)nn3C)s2)cc1` (stereo not given), for which the log fold change Tl+ flux in the experiment on F380Y was -0.000678; in the experiment with F380Y/beta1 it was 0.0247; in the experiment on F380Y/beta2Delta it was -0.011; in the experiment on F380Y/beta4, 0.0284; in experiment [1], 0.0389; in the experiment with R275C, -0.0362. The log fold change Tl+ flux was 0.013 with R275C/beta1, 0.015 in the experiment with R275C/beta2Delta, 0.00574 in the experiment on R275C/beta4 and 0.0204 in the experiment with R275C/Slo1WT/beta2.
On to `O=S(=O)(Nc1cc(Cl)c(-n2cccc2)cc1Oc1ccc(Cl)cc1)c1ccc(Cl)cc1`, for which the log fold change Tl+ flux in the experiment with F380Y was 0.0117; with F380Y/beta1 it was -0.0223; in the experiment on F380Y/beta2Delta it was 0.00907; with F380Y/beta4, -0.0612; in experiment [1], -0.0472; with R275C it was 0.0112. Moreover, the log fold change Tl+ flux in the experiment on R275C/beta1 is -0.0614; in the experiment with R275C/beta2Delta, -0.0256; with R275C/beta4, 0.0232; with R275C/Slo1WT/beta2, -0.0536.
Take `CC(C)(C)c1cc2nc(C(F)(F)F)cc(NN=Cc3ccccc3)n2n1`: the log fold change Tl+ flux in the experiment on F380Y was 0.0101; in the experiment with F380Y/beta1 it was 0.0617; in the experiment with F380Y/beta2Delta it was 0.0191; in the experiment on F380Y/beta4, -0.0217; in experiment [1] it was -0.0501; with R275C, -0.0499. Moreover, the log fold change Tl+ flux in the experiment with R275C/beta1 was -0.0176; in the experiment with R275C/beta2Delta, -0.0336; in the experiment with R275C/beta4, -0.0304; with R275C/Slo1WT/beta2 it was -0.0137.
For the compound `Cc1cnc(N)c(C)n1`, the log fold change Tl+ flux in the experiment with F380Y was 0.0781; with F380Y/beta1, 0.0374; in the experiment with F380Y/beta2Delta it was 0.0872; with F380Y/beta4, -0.0219; in experiment [1] it was 0.00805; in the experiment with R275C it was -0.0212. Also, the log fold change Tl+ flux in the experiment on R275C/beta1 was -0.0766; with R275C/beta2Delta, 0.039; in the experiment on R275C/beta4, -0.0212; in the experiment with R275C/Slo1WT/beta2, 0.0123.
For `O=C(O)CC1(CC(=O)Nc2cccc3nsnc23)CCCCC1`, the log fold change Tl+ flux in the experiment with F380Y is 0.0408; with F380Y/beta1, 0.0186; in the experiment with F380Y/beta2Delta it was 0.0387; in the experiment with F380Y/beta4, 0.0555; in experiment [1], 0.00374; with R275C, 0.055. Besides, the log fold change Tl+ flux with R275C/beta1 is 0.00874; in the experiment with R275C/beta2Delta, 0.00584; with R275C/beta4, 0.0536; in the experiment on R275C/Slo1WT/beta2 it was 0.0319.
Regarding `CC(=NO)c1ccc2c(c1)C(C)(C)CCC2(C)C`, the log fold change Tl+ flux was -0.246 (active) with F380Y; -0.197 (active) in the experiment on F380Y/beta1; -0.444 (active) in the experiment on F380Y/beta2Delta; -0.152 (active) in the experiment with F380Y/beta4; -0.146 (active) in experiment [1]; -0.00509 with R275C. Moreover, the log fold change Tl+ flux in the experiment on R275C/beta1 was 0.0184; with R275C/beta2Delta, -0.00725; in the experiment on R275C/beta4, -0.0253; in the experiment on R275C/Slo1WT/beta2 it was -0.0443.
In the case of `Cc1nc(-c2ccc(C(F)(F)F)cc2)sc1CO`, the log fold change Tl+ flux was 0.0603 in the experiment on F380Y; 0.197 (active) in the experiment with F380Y/beta1; 0.0517 in the experiment on F380Y/beta2Delta; 0.104 (active) in the experiment with F380Y/beta4; 0.156 (active) in experiment [1]; 0.0174 with R275C. Besides, the log fold change Tl+ flux with R275C/beta1 was 0.0853; in the experiment with R275C/beta2Delta, 0.0843 (active); in the experiment on R275C/beta4, 0.0953 (active); with R275C/Slo1WT/beta2 it was 0.00529.
`CN1c2ccccc2C(C)(C)C12C=Cc1cc(Br)cc([N+](=O)[O-])c1O2` (stereo not given): the log fold change Tl+ flux is 0.0436 in the experiment with F380Y; 0.162 (active) in the experiment on F380Y/beta1; 0.0613 in the experiment on F380Y/beta2Delta; 0.00641 in the experiment on F380Y/beta4; 0.0283 in experiment [1]; 0.00244 in the experiment on R275C. Also, the log fold change Tl+ flux in the experiment on R275C/beta1 was 0.132 (active); in the experiment with R275C/beta2Delta, 0.0868 (active); in the experiment with R275C/beta4 it was 0.0424; in the experiment with R275C/Slo1WT/beta2, -0.0665.
